# Assay outcomes: PubChem BioAssay, National Center for Advancing Translational Sciences (NCATS)
# Sampled rows, rich in hits. Any-hit rate of the full collection: about 15%.
# ALOX12 inh: Primary qHTS assay for inhibitors of human arachidonate 12S-lipoxygenase (ALOX12): Round 2 | Polyunsaturated fatty acid lipoxygenase ALOX12 (Homo sapiens), P18054 | purified 12hLO, xylenol orange hydroperoxide absorbance | Potency, µM (top dose mostly 108 µM), for the others: at the top dose activity change, negative = inhibition, actives largely listed as inhibitors | 1.1% of 580,000 active | AID 1671190, 2021
#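 Purified human 12hLO at 150 nM in 25 mM Hepes, 0.01% Triton X-100, pH 7.0, preincubated 15 min at room temperature with compound. Reaction started with 40 uM arachidonic acid, 30 min at room temperature. Hydroperoxide measured by Fe-xylenol orange, 573/405 nm absorbance ratio.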
# RORg inh: qHTS for inhibitors of ROR gamma transcriptional activity; AID 2551, 2010; 5.4% of 310,000 active; Nuclear receptor ROR-gamma (Mus musculus), P51450; Drosophila S2 Gal4-RORgamma UAS-luciferase reporter, 20 h; Potency, µM (doses to about 53.6 µM), for inactives: top-dose activity change, negative = inhibition, hits mostly inhibitors; also: nearly all actives have a fitted effect of over 60% in size
# Target sequence (P51450 whole entry, looked up, the tested form may be a part): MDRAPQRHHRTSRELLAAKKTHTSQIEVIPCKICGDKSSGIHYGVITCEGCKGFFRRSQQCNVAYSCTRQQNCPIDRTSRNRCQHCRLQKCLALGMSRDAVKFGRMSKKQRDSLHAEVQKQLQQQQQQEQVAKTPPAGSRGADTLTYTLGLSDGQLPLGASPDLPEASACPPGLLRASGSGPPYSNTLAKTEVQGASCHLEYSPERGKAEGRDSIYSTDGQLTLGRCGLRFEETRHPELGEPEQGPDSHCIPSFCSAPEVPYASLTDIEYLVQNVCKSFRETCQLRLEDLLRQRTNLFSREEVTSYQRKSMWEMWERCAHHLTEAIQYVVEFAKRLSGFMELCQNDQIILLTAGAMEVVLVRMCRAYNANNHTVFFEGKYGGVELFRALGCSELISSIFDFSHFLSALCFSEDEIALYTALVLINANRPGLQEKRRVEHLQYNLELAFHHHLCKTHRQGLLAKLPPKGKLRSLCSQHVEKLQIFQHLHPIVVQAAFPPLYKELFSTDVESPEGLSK
#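 Using a luciferase readout, inhibitors were identified by reduced reporter activity in Drosophila cells coexpressing a copper-inducible Gal4–ROR gamma fusion and UAS-driven Photinus luciferase, incubated 20 hr after 700 uM copper sulfate.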
# VP16 counter: VP16 counterscreen qHTS for inhibitors of ROR gamma transcriptional activity; AID 2546, 2010; Potency, µM (series often up to 53.6 µM), for inactives: top-dose activity, negative = inhibition, hits mostly inhibitors; Drosophila S2 Gal4-VP16 UAS-luciferase, luminescence, 20 h; 3.5% of 310,000 active;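 also: Gal4-VP16 expression switched on by copper sulfate through the metallothionein promoter; nearly all actives have a fitted effect of over 50% in size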
# TDP1 cell noCPT: qHTS for Inhibitors of human tyrosyl-DNA phosphodiesterase 1 (TDP1): qHTS in cells in absence of CPT | 15% of 420,000 active | Potency, µM (top dose mostly 46.2 µM), for inactives: top-dose activity change, negative = growth inhibition, usual class: inhibitors | DT40 Tdp1-/- hTDP1 cells, no CPT, ATP luminescence, 48 h; also: nearly all actives have a fitted effect of over 55% in size
#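 Stably hTDP1-transfected Tdp1-null chicken DT40 cells were treated with library compounds minus camptothecin and grown for at least 48 hr at 37 °C, after which cellular ATP was quantified by luminescence.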
# DT40 TDP1 CPT: qHTS for Inhibitors of human tyrosyl-DNA phosphodiesterase 1 (TDP1): qHTS in cells in presence of CPT | chicken DT40 Tdp1-/-;hTDP1 cells + 20 nM CPT, ATP luminescence, 48 h | Potency, µM (top dose mostly 46.2 µM), for inactives: at the top dose activity change, negative = growth inhibition, most hits filed as inhibitors | 12% of 420,000 active; also: nearly all actives have a fitted effect of over 55% in size
#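 Chicken DT40 Tdp1-/- cells stably complemented with human TDP1 were seeded at 400 cells/well in medium containing 20 nM camptothecin, exposed to pin-transferred compounds, and grown at 37 °C for at least 48 hr. Viability was read as ATP luminescence.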
# ELG1 DNA repair: qHTS screen for small molecules that inhibit ELG1-dependent DNA repair in human embryonic kidney (HEK293T) cells expressing luciferase-tagged ELG1; AID 504467, 2011; 2.3% of 330,000 active; Potency, µM (highest dose often 46.1 µM), inactives show at the highest dose activity change, negative = inhibition, most hits filed as inhibitors; HEK293T ELG1-luciferase reporter, luminescence, 16 h; DNA damage induced by 5-fluorouridine; also: nearly all actives have a fitted effect of over 55% in size
#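 HEK293T cells expressing luciferase-tagged ELG1 (2,000/well) received 5-Fluorouridine plus compound or DMSO for 16 hr at 37 °C. Luciferase was read by ONE-Glo luminescence after 30 min at room temperature.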
# * = called active by the depositor; ? = inconclusive; . = not tested or not shown; [ ] = remark or other dose. Calls follow the shape of the dose curve; as a rule, active = well fitted curve in the direction sought with a large enough effect; inconclusive = small, poorly fitted or top-dose-only effect, or another doubt; inactive = no such curve, though single readings can be large; an effect the other way counts as inactive or inconclusive. % is scaled to controls: 0 for no effect and ±100 for the full control effect; potency is read from the fitted curve at half-maximal effect.
SMILES,ALOX12 inh,RORg inh,VP16 counter,TDP1 cell noCPT,DT40 TDP1 CPT,ELG1 DNA repair
COC(=O)CCC(=O)Oc1cc(C)c(C2(c3cc(C(C)C)c(OC(=O)CCC(=O)OC)cc3C)OC(=O)c3ccccc32)cc1C(C)C,-10%,.,.,.,.,.
COc1ccc(CN2CC(=O)N3[C@H]4c5ccc(OC)cc5OC[C@@H]4[C@H](c4ccccc4)[C@]3(C)C2=O)cc1,15%,.,.,18µM*,?,?
O=C1NCCCCCCN(C(=O)c2cccnc2)[C@H]2C[C@H](C(=O)N3CCc4ccccc4C3)C[C@@H]12,39%,.,.,.,.,.
Cc1ccccc1-n1nc(-c2c(C)nc3scc(CC(=O)NCC(C)C)n3c2=O)cc1C,5%,.,.,.,.,.
CCc1cccc2c(C(=O)CN3CCC(C(=O)N4CCCC4)CC3)c[nH]c12,-2%,.,.,.,.,.
O=C(CN1C(=O)CSc2ccc(S(=O)(=O)N3CCCCC3)cc21)NCc1ccc(F)cc1Cl,-12%,.,.,?,23µM*,.
CC1Oc2ccc(-c3csc(NC(=O)c4cccs4)n3)cc2NC1=O (configuration not stated),12%,.,.,.,.,.
CCc1ccc2oc(-c3ccc(CN)cc3)nc2c1,-28%,.,.,.,.,.
CC(C)(CNC(=O)C1CCCCC1C(F)(F)F)C(N)=O (configuration not stated),-8%,.,.,.,.,.
Cc1ccc(C(=O)NC(=S)N2CCN(c3cc(C)ccc3C)CC2)cc1,74%,1µM*,1µM*,?,?,?
Cc1nc2ncnn2c(N2CCN(S(=O)(=O)c3ccc(Br)cc3)CC2)c1C,1%,0%,0%,4.6µM*,?,-11%
CS(=O)(=O)Nc1ccc(S(=O)(=O)N2CCCC2)cc1,-2%,6%,-19%,-2%,13%,7%
COc1cc(/C=C2/C(=N)N3OC(C)=CC3=NC2=O)ccc1OC(=O)c1ccco1,-7%,9%,-5%,-2%,0%,18%
CC(=O)c1ccc(NC(=O)Nc2ccc3c(c2)N(C)C(=O)CS3)cc1,-28%,-3%,11%,?,?,18µM*
CSC(=S)NCc1cccnc1,6%,-7%,27%,3.3µM*,2.9µM*,-3%
CCOc1ccc2[nH]c(=O)c(CN(C(=O)N3CCOCC3)C3CC3)cc2c1,.,-24%[10 µM],0%,.,.,12%
COc1ccccc1-c1nc(S(=O)(=O)c2ccc3c(c2)OCCO3)c(N2CCCC2)o1,-4%,.,.,.,.,.
COCCCNC(=O)Cc1c(C)c2c(cc(C)c3c(C)c(C)oc32)oc1=O,8%,-21%,-1%,13µM*,?,15%
COc1ccc(S(=O)(=O)N2CCN(C(=O)c3csc(C)n3)CC2)cc1,44%,.,.,.,.,.
COc1ccccc1C(=O)NNC(=O)C(=O)NC1CCCCC1,-4%,?,-4%,?,21µM*,?
Cc1cccc(CN2C[C@@H](F)[C@@H](OCc3nc4ccccc4n3C)C2)n1,37%[176 µM],.,.,.,.,.
CN(C)CCNC(=O)c1ccc(-c2nn(C)c(=O)c3ccccc23)cc1,-16%,-37%,-3%,-18%,?,?
C[C@@H]1CN([C@@H](C)CO)C(=O)c2cc(NC(=O)Nc3ccc(F)cc3)ccc2O[C@@H]1CN(C)Cc1ccc(Oc2ccccc2)cc1,?,.,.,21µM*,?,-8%
CCCCn1c(=N)n(CCOc2ccc(C)cc2)c2ccccc21,-19%,30%,-6%,5.8µM*,4.6µM*,?
Cc1ocnc1C(=O)N1CCC2(CCC(=O)N(CC(C)O)C2)CC1 (configuration not stated),50%,.,.,.,.,.
SMILES,ALOX12 inh,RORg inh,VP16 counter,TDP1 cell noCPT,DT40 TDP1 CPT,ELG1 DNA repair
CC(C)C(NC(=O)CC12CC3CC(CC(C3)C1)C2)C(=O)O (configuration not stated),-3%,2%,-6%,-13%,-10%,0%
COc1ccccc1CC(=O)N1CCc2c(nc3cc[nH]n3c2=O)C1,34%,.,.,.,.,.
COc1cccc(C2=NN(C(=O)c3ccccc3)C(O)(C(F)(F)F)C2)c1 (configuration not stated),-15%,10µM*,?,21µM*,16µM*,-10%
CCOC(=O)c1c(C)[nH]c(CCC(=O)NCc2cc(Br)ccc2OC)c1C,?,.,.,18µM*,?,.
CN1CCN(CCC(=O)N2c3ccccc3Sc3ccc(C(F)(F)F)cc32)CC1,-29%,-15%,4%,?,?,-2%
COc1ccc(NS(=O)(=O)c2cccc(C(=O)N3CCc4sccc4C3)c2)cc1,-38%,.,.,.,.,.
CCN1CCCC1CNC(=O)c1cc2c(-c3ccc(Cl)cc3)nn(C)c2s1 (configuration not stated),.,-37%,-18%,18µM*,18µM*,-1%
CCCNC(=S)Nc1ccc(Cl)cc1Cl,?,11µM*,?,-21%,-19%,?
Cc1ccc(NC(=O)CSc2cn(CC(=O)N3CCCCCC3)c3ccccc23)cc1,-3%,.,.,?,-23%,.
CC(=O)Nc1cccc(-c2ccnc3c2CC(C)(C(=O)NCCc2ccccc2)O3)c1 (configuration not stated),-5%,.,.,4.6µM*,5.8µM*,.
Cc1cc(C(=O)N2C[C@@H](CO)[C@H](c3nc(C4CC4)no3)C2)ccn1,5%,.,.,.,.,.
Cc1ccc(S(=O)(=O)N(C)C[C@@H]2OCCCC[C@H](C)Oc3ccc(NC(=O)Nc4ccc(F)cc4)cc3C(=O)N([C@H](C)CO)C[C@H]2C)cc1,?,.,.,7.3µM*,13µM*,.
S=C(c1cccs1)N1CCCC1,0%,25%[0.365 µM],.,-8%,-6%,10%
Cc1oc(-c2cccc(Cl)c2)nc1CN1CCC(C(=O)N2CCN(c3ccccn3)CC2)CC1,.,.,.,18µM*,23µM*,.
O=C(Nc1ccc(F)cc1)Nc1ccc2c(c1)OCO2,-15%,12%,-1%,?,9.2µM*,0%
Cc1ccc(NC(=O)/C(C#N)=C/c2cc(C)n(-c3ccc(Br)cc3)c2C)cc1C,-11%,.,.,5.8µM*,4.6µM*,.
Cc1cc(NC(=O)COc2cccc(Cl)c2)n(C)n1,33%,.,.,.,.,.
Cc1cccc(CN2CCC(N3CCCC(C(=O)NC4CC4)C3)CC2)c1 (configuration not stated),33%,.,.,.,.,.
CC(=O)c1cccc(NS(=O)(=O)c2ccc(C)cc2)c1,-2%,.,.,.,.,.
COc1ccc(-c2ccc(C(=O)NCC3CCOCC3)c3occc23)c(C)c1,-23%,.,.,?,?,.
Brc1ccccc1Cn1c(-c2cscn2)nc2ccccc21,26%,?,?,?,23µM*,-4%
